Measured values published in PubChem BioAssay AID1002 (National Center for Advancing Translational Sciences (NCATS), 2008).
Active and inactive are the calls of the source.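 How the source made its calls: active means compound given an inhibitor call from its dose-response curve against AmpC beta-lactamase with detergent added; inactive means the rest.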

Molecular target: Beta-lactamase (Escherichia coli (strain K12)) (UniProt P00811)
Experiment: Confirmation Concentration-Response Assay for Inhibitors of AmpC Beta-Lactamase (assay with detergent)
Conditions: purified AmpC, nitrocefin absorbance 480 nm, 0.01% Triton
Procedure: NIH Molecular Libraries Screening Centers Network [MLSCN] NIH Chemical Genomics Center [NCGC] MLSCN Grant: MH079825-01 Assay Provider: Shoichet, Brian K. This aggregation profiling approach exploits the sensitivity of aggregate formation to detergent. Inhibition of b-lactamase is measured in the presence and absence of 0.01% Triton X-100 (Feng 2007). This particular assay is a confirmation of previous qHTS (Inglese, 2006), Pubchem AID 584, assay with presence of 0.01% Triton X-100. For a related assay without detergent, see AID 585. Compounds that inhibit only in the absence of detergent are considered likely promiscuous aggregators. In this confirmation assay, AmpC activity was measured by following the absorbance at 480 nm. Nitrocefin is a chromogenic substrate: while nitrocefin is yellow (lmax 390 nm), the product of its hydrolysis is red (lmax 486 nm, 17,000 M-1). AmpC beta-lactamase was provided by Prof Brian Shoichet's lab, UCSF.
Buffer: 1. 20 mM phosphate buffer, pH 7.0, 0.01 % Triton X-100 2. Reagents/Controls. 3. Buffer in row 32 as negative control (no enzyme). 4. 3 nM AmpC final concentration in rows 1-31. Assay Steps: Six uL of reagents were dispensed to 1536-well Greiner black clear bottom plates. Compounds (23 nL) were transferred via Kalypsys PinTool. The plates were incubated for 15 min at room temperature, and then 2 uL of 800 uM solution of nitrocefin was added to start the reaction. The plates were immediately transferred to and read every 20 seconds for 3 minutes on ViewLux (Perkin-Elmer) High-throughput CCD imager using 480 nm absorbance protocol.

Chain of Beta-lactamase (Escherichia coli (strain K12)) (P00811 whole entry, looked up): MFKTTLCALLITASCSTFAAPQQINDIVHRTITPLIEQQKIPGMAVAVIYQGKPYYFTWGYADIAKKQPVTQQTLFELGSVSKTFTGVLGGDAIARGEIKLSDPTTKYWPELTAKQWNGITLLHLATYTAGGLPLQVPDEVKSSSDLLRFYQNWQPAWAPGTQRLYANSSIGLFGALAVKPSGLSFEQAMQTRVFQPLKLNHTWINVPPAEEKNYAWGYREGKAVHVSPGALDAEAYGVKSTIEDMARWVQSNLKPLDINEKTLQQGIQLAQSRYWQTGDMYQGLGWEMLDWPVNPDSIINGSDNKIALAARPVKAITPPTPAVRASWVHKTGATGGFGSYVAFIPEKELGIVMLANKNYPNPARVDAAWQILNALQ

Potency, active:
COC(=O)CS(=O)(=O)c1nnc([C@H](Cc2ccccc2)NC(=O)OC(C)(C)C)o1 9.4 µM
CC(C)(C)OC(=O)N[C@@H](Cc1ccccc1)c1nnc(S(=O)(=O)Cc2cccc(F)c2)o1 15 µM
CC(C)[C@H](NC(=O)OC(C)(C)C)c1nnc(S(=O)(=O)Cc2c(F)cccc2Cl)o1 1.8 µM
CC[C@@H](C)[C@H](NC(=O)OC(C)(C)C)c1nnc(S(=O)(=O)Cc2cc(C)ccc2C)o1 10 µM
CC(C)(C)OC(=O)N[C@@H](Cc1ccccc1)c1nnc(S(=O)(=O)Cc2ccccc2)o1 16 µM
Cc1ccccc1CS(=O)(=O)c1nnc([C@H](CC(C)C)NC(=O)OC(C)(C)C)o1 11 µM
CC(C)(C)OC(=O)NCCc1nnc(S(=O)(=O)Cc2ccc(Cl)cc2Cl)o1 0.066 µM
CCC(C)[C@@H](NC(=O)OC(C)(C)C)c1nnc(S(=O)(=O)Cc2cccc(C)c2)o1 (some centres undefined) 10 µM
CC(C)C[C@H](N)c1nnc(S(=O)(=O)Cc2cccc(F)c2)o1 8.6 µM
